According to the supplement of paper PMC8728848:
About 410 targets per protein were measured; listed, in parts, are those with the strongest signals and a random draw of the rest.

Key:
Assay in all cases: glycan array binding signal (z-score within array); higher = stronger binding
Conditions in all cases: glycan notation: IUPAC condensed, linker removed; mutation: Q318A
[1] = target: Fuc(a1-2)Gal(b1-3)GalNAc(b1-4)[Neu5Ac(a2-3)]Gal(b1-4)Glc
Summary of the method: (§1)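 Glycan array data were curated from 3228 arrays in the Consortium for Functional Glycomics database and kept only where the protein sequence was available. Glycan names were converted to IUPAC-condensed notation, and columns mapping to the same glycan were averaged. The binding signal is a within-array Z-score, averaged across arrays of the same protein sequence at different concentrations or buffers and across linkers. Negative Z-scores can be read as non-binding.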

[2] = target: Fuc(a1-2)Gal(b1-3)GlcNAc(b1-3)[Fuc(a1-2)Gal(b1-3)GlcNAc(b1-6)]GalNAc
Summary of the method: as §1

[3] = target: Fuc(a1-2)Gal(b1-4)Fuc(a1-3)]GlcNAc(b1-2)Man(a1-3)[Fuc(a1-2)Gal(b1-4)[Fuc(a1-3)]GlcNAc(b1-2)Man(a1-6)]Man(b1-4)GlcNAc(b1-4)GlcNAc
Summary of the method: as §1

Fuc(a1-2)Gal(b1-4)GlcNAc = target: Fuc(a1-2)Gal(b1-4)GlcNAc
Summary of the method: as §1

[4] = target: Fuc(a1-2)Gal(b1-4)GlcNAc(b1-2)Man(a1-3)[Fuc(a1-2)Gal(b1-4)GlcNAc(b1-2)Man(a1-6)]Man(b1-4)GlcNAc(b1-4)GlcNAc
Summary of the method: as §1

[5] = target: Fuc(a1-2)Gal(b1-4)GlcNAc(b1-3)Gal(b1-4)GlcNAc(b1-2)Man(a1-3)[Fuc(a1-2)Gal(b1-4)GlcNAc(b1-3)Gal(b1-4)GlcNAc(b1-2)Man(a1-6)]Man(b1-4)GlcNAc(b1-4)GlcNAc
Summary of the method: as §1

[6] = target: Fuc(a1-2)[Gal(a1-3)]Gal(b1-4)GlcNAc(b1-2)Man(a1-3)[Fuc(a1-2)[Gal(a1-3)]Gal(b1-4)GlcNAc(b1-2)Man(a1-6)]Man(b1-4)GlcNAc(b1-4)GlcNAc
Summary of the method: as §1

[7] = target: Fuc(a1-2)[GalNAc(a1-3)]Gal(b1-4)GlcNAc(b1-2)Man
Summary of the method: as §1

[8] = target: Fuc(a1-2)[GalNAc(a1-3)]Gal(b1-4)GlcNAc(b1-3)Gal(b1-4)GlcNAc
Summary of the method: as §1

[9] = target: Fuc(a1-2)[GalNAc(a1-3)]Gal(b1-4)GlcNAc(b1-3)GalNAc
Summary of the method: as §1

[10] = target: Fuc(a1-3)[Gal(b1-4)]GlcNAc6S
Summary of the method: as §1

Gal(a1-3)Gal(b1-4)GlcNAc = target: Gal(a1-3)Gal(b1-4)GlcNAc
Summary of the method: as §1

Gal(a1-4)Gal(b1-4)Glc = target: Gal(a1-4)Gal(b1-4)Glc
Summary of the method: as §1

[11] = target: Gal(b1-3)GalNAc(b1-4)Gal(b1-4)Glc
Summary of the method: as §1

[12] = target: Gal(b1-3)GlcNAc(b1-3)Gal(b1-4)GlcNAc(b1-3)Gal(b1-4)GlcNAc(b1-2)[Gal(b1-3)GlcNAc(b1-3)Gal(b1-4)GlcNAc(b1-3)Gal(b1-4)GlcNAc(b1-6)]Man(a1-6)[Gal(b1-3)GlcNAc(b1-3)Gal(b1-4)GlcNAc(b1-3)Gal(b1-4)GlcNAc(b1-2)Man(a1-3)]Man(b1-4)GlcNAc(b1-4)[Fuc(a1-6)]GlcNAc
Summary of the method: as §1

[13] = target: Gal(b1-3)GlcNAc(b1-6)Gal(b1-4)GlcNAc
Summary of the method: as §1

[14] = target: Gal(b1-3)GlcNAc(b1-6)[Gal(b1-3)]GalNAc
Summary of the method: as §1

Gal(b1-4)Gal = target: Gal(b1-4)Gal
Summary of the method: as §1

Gal(b1-4)GlcNAc(b1-2)Man = target: Gal(b1-4)GlcNAc(b1-2)Man
Summary of the method: as §1

[15] = target: Gal(b1-4)GlcNAc(b1-2)Man(a1-3)[Gal(b1-4)GlcNAc(b1-2)Man(a1-6)][GlcNAc(b1-4)]Man(b1-4)GlcNAc(b1-4)[Fuc(a1-6)]GlcNAc
Summary of the method: as §1

[16] = target: Gal(b1-4)GlcNAc(b1-3)Gal(b1-4)GlcNAc(b1-3)Gal(b1-4)GlcNAc(b1-2)[Gal(b1-4)GlcNAc(b1-3)Gal(b1-4)GlcNAc(b1-3)Gal(b1-4)GlcNAc(b1-6)]Man(a1-6)[Gal(b1-4)GlcNAc(b1-3)Gal(b1-4)GlcNAc(b1-3)Gal(b1-4)GlcNAc(b1-2)Man(a1-3)]Man(b1-4)GlcNAc(b1-4)[Fuc(a1-6)]GlcNAc
Summary of the method: as §1

[17] = target: Gal(b1-4)GlcNAc(b1-3)Gal(b1-4)GlcNAc(b1-3)Gal(b1-4)GlcNAc(b1-3)Gal(b1-4)GlcNAc(b1-3)Gal(b1-4)GlcNAc(b1-2)Man(a1-3)[Gal(b1-4)GlcNAc(b1-3)Gal(b1-4)GlcNAc(b1-3)Gal(b1-4)GlcNAc(b1-3)Gal(b1-4)GlcNAc(b1-3)Gal(b1-4)GlcNAc(b1-2)Man(a1-6)]Man(b1-4)GlcNAc(b1-4)[Fuc(a1-6)]GlcNAc
Summary of the method: as §1

GalNAc(a1-3)GalNAc = target: GalNAc(a1-3)GalNAc
Summary of the method: as §1

GalNAc(b1-4)Gal(b1-4)Glc = target: GalNAc(b1-4)Gal(b1-4)Glc
Summary of the method: as §1

GalNAc(b1-4)GlcNAc = target: GalNAc(b1-4)GlcNAc
Summary of the method: as §1

[18] = target: Glc(a1-6)Glc(a1-6)Glc(a1-6)Glc
Summary of the method: as §1

[19] = target: GlcNAc(b1-2)Man(a1-3)[GlcNAc(b1-2)Man(a1-6)]Man(b1-4)GlcNAc(b1-4)GlcNAc
Summary of the method: as §1

[20] = target: GlcNAc(b1-2)[GlcNAc(b1-6)]Man(a1-6)[GlcNAc(b1-2)Man(a1-3)]Man(b1-4)GlcNAc(b1-4)[Fuc(a1-6)]GlcNAc
Summary of the method: as §1

[21] = target: GlcNAc(b1-3)Gal(b1-4)GlcNAc(b1-6)[GlcNAc(b1-3)Gal(b1-3)]GalNAc
Summary of the method: as §1

[22] = target: GlcNAc(b1-4)GlcNAc(b1-4)GlcNAc
Summary of the method: as §1

[23] = target: GlcNAc(b1-6)Gal(b1-4)GlcNAc
Summary of the method: as §1

Kdn(a2-3)Gal(b1-3)GalNAc = target: Kdn(a2-3)Gal(b1-3)GalNAc
Summary of the method: as §1

[24] = target: Man(a1-3)[Man(a1-6)]Man(a1-6)[Man(a1-3)]Man
Summary of the method: as §1

[25] = target: Neu5Ac(a2-3)Gal(b1-3)GalNAc(b1-4)Gal(b1-4)Glc
Summary of the method: as §1

[26] = target: Neu5Ac(a2-3)Gal(b1-3)GlcNAc(b1-2)[Neu5Ac(a2-3)Gal(b1-3)GlcNAc(b1-4)]Man(a1-6)[Neu5Ac(a2-3)Gal(b1-3)GlcNAc(b1-2)Man(a1-3)]Man(b1-4)GlcNAc(b1-4)GlcNAc
Summary of the method: as §1

[27] = target: Neu5Ac(a2-3)Gal(b1-4)GlcNAc
Summary of the method: as §1

[28] = target: Neu5Ac(a2-3)Gal(b1-4)GlcNAc(b1-2)Man
Summary of the method: as §1

[29] = target: Neu5Ac(a2-3)Gal(b1-4)GlcNAc(b1-3)[Neu5Ac(a2-3)Gal(b1-4)GlcNAc(b1-6)]GalNAc
Summary of the method: as §1

[30] = target: Neu5Ac(a2-3)Gal(b1-4)GlcNAc(b1-6)[Gal(b1-3)]GalNAc
Summary of the method: as §1

[31] = target: Neu5Ac(a2-3)Gal(b1-4)[Fuc(a1-3)]GlcNAc(b1-2)Man
Summary of the method: as §1

[32] = target: Neu5Ac(a2-3)Gal(b1-4)[Fuc(a1-3)]GlcNAc(b1-6)[Neu5Ac(a2-3)Gal(b1-3)]GalNAc
Summary of the method: as §1

[33] = target: Neu5Ac(a2-6)Gal(b1-4)GlcNAc(b1-2)Man(a1-3)[Gal(b1-4)GlcNAc(b1-2)Man(a1-6)]Man(b1-4)GlcNAc(b1-4)GlcNAc
Summary of the method: as §1

[34] = target: Neu5Ac(a2-6)Gal(b1-4)GlcNAc(b1-2)Man(a1-3)[Man(a1-6)]Man(b1-4)GlcNAc(b1-4)GlcNAc
Summary of the method: as §1

[35] = target: Neu5Ac(a2-6)Gal(b1-4)GlcNAc(b1-2)[Neu5Ac(a2-6)Gal(b1-4)GlcNAc(b1-4)]Man(a1-3)[GlcNAc(b1-4)][Neu5Ac(a2-6)Gal(b1-4)GlcNAc(b1-2)[Neu5Ac(a2-6)Gal(b1-4)GlcNAc(b1-6)]Man(a1-6)]Man(b1-4)GlcNAc(b1-4)GlcNAc
Summary of the method: as §1

[36] = target: Neu5Ac(a2-6)Gal(b1-4)GlcNAc(b1-3)Gal(b1-4)GlcNAc
Summary of the method: as §1

[37] = target: Neu5Ac(a2-6)GlcNAc(b1-4)GlcNAc(b1-4)GlcNAc
Summary of the method: as §1

Neu5Gc(a2-6)GalNAc = target: Neu5Gc(a2-6)GalNAc
Summary of the method: as §1

B1: SUN4 (Saccharomyces cerevisiae), P53616 (protein)
chain: MGSSHHHHHHSSGLVPRGSHNGSIYGDLADFSGPYEKFEDGTIPCGQFPSGQGVIPISWLDEGGWSGVENTDTSTGGSCKEGSYCSYACQPGMSKTQWPSDQPSDGRSIGGLLCKDGYLYRSNTDTDYLCEWGVDAAYVVSELSNDVAICRTDYPGTENMVIPTYVQAGDSLPLTVVDQDTYYTWQGLKTSAAYYVNNAGISVEDACVWGSSSSGVGNWAPLNFGAGSSDGVAYLSLIPNPNNGNALNFNVKIVAADDSSTVNGECIYENGSFSGGSDGCTVSVTAGKAKFVLYN
glycan array binding signal (z-score) [1]: -0.245 | glycan array binding signal (z-score) [2]: 0.442 | glycan array binding signal (z-score) [3]: 2.65 | glycan array binding signal (z-score) (Fuc(a1-2)Gal(b1-4)GlcNAc): -0.67 | glycan array binding signal (z-score) [4]: -0.18 | glycan array binding signal (z-score) [5]: 1.88 | glycan array binding signal (z-score) [6]: -0.077 | glycan array binding signal (z-score) [7]: -0.198 | glycan array binding signal (z-score) [8]: 0.152 | glycan array binding signal (z-score) [9]: 0.641 | glycan array binding signal (z-score) [10]: 0.316 | glycan array binding signal (z-score) (Gal(a1-3)Gal(b1-4)GlcNAc): -0.246 | glycan array binding signal (z-score) (Gal(a1-4)Gal(b1-4)Glc): 2.25 | glycan array binding signal (z-score) [11]: -0.46 | glycan array binding signal (z-score) [12]: 2.21 | glycan array binding signal (z-score) [13]: -0.212 | glycan array binding signal (z-score) [14]: -0.256 | glycan array binding signal (z-score) (Gal(b1-4)Gal): -0.573 | glycan array binding signal (z-score) (Gal(b1-4)GlcNAc(b1-2)Man): 0.857 | glycan array binding signal (z-score) [15]: -0.281 | glycan array binding signal (z-score) [16]: 1.61 | glycan array binding signal (z-score) [17]: 2.04 | glycan array binding signal (z-score) (GalNAc(a1-3)GalNAc): -1.37 | glycan array binding signal (z-score) (GalNAc(b1-4)Gal(b1-4)Glc): 1.66 | glycan array binding signal (z-score) (GalNAc(b1-4)GlcNAc): 0.304 | glycan array binding signal (z-score) [18]: 0.21 | glycan array binding signal (z-score) [19]: -0.045 | glycan array binding signal (z-score) [20]: 2.54 | glycan array binding signal (z-score) [21]: 0.161 | glycan array binding signal (z-score) [22]: 0.057 | glycan array binding signal (z-score) [23]: -0.7 | glycan array binding signal (z-score) (Kdn(a2-3)Gal(b1-3)GalNAc): -0.503 | glycan array binding signal (z-score) [24]: 1.55 | glycan array binding signal (z-score) [25]: 1.67 | glycan array binding signal (z-score) [26]: 1.64 | glycan array binding signal (z-score) [27]: -0.355 | glycan array binding signal (z-score) [28]: 0.689 | glycan array binding signal (z-score) [29]: 2.5 | glycan array binding signal (z-score) [30]: -0.111 | glycan array binding signal (z-score) [31]: -0.965 | glycan array binding signal (z-score) [32]: 3.41 | glycan array binding signal (z-score) [33]: -0.494 | glycan array binding signal (z-score) [34]: -1 | glycan array binding signal (z-score) [35]: -0.64 | glycan array binding signal (z-score) [36]: -0.838 | glycan array binding signal (z-score) [37]: -0.241 | glycan array binding signal (z-score) (Neu5Gc(a2-6)GalNAc): -0.69
